We go through 18 sequences from the supplement of paper PMC12645437, “Orthogonal IMiD-Degron Pairs Induce Selective Protein Degradation in Cells” (ACS Chemical Biology, 2025).

In all, about 8,300 sequences were measured (“log2 fold change of degron read counts, EGFP-low vs EGFP+ sorted cells (limma voom), compound-induced degradation”: median about -1.1, highest 2% from about 3.2 on). The entries come from a sample that favours the highest values as a whole.

The target in the assay is T1, CRBN, Q96SW2.
T1 chain: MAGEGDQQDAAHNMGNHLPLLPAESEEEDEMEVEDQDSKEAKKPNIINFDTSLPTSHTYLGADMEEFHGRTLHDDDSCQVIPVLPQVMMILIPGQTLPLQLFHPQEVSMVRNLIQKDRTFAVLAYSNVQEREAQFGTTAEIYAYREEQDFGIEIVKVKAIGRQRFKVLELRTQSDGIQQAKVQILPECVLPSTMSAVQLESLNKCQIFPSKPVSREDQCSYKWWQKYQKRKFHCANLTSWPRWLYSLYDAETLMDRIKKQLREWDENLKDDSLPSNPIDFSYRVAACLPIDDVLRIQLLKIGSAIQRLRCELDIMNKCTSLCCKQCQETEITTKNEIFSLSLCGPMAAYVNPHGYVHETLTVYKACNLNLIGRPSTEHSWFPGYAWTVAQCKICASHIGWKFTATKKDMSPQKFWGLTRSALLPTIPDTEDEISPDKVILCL
Description: log2 fold change of degron read counts, EGFP-low vs EGFP+ sorted cells (limma voom), compound-induced degradation; higher = more compound-induced degradation of the degron-EGFP fusion; degrons are variants of IKZF1/3 zinc finger 2; compound dose not given here. The following applies: Jurkat, 18 h.

Setting [1] is: compound: compound 19 (5-tert-butyl-thalidomide).
The mark [2] stands for this setting: compound: compound 22 (5-morpholino-thalidomide).
Where [3] appears, read: compound: compound 33 (diphenyl IMiD analogue).
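Also: pooled lentiviral library of zinc finger degron-EGFP fusions in mCherry-positive Jurkat cells, FACS-sorted after compound exposure, with degron abundance counted by next-generation sequencing.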

In the case of FDCPVCGAEFTQKGNLLRHIKL [46F_47D_49P_50V_52G_53A_54E_55F_67L_, Q9UKT9], the “log2 fold change of degron read counts” value reads like this: under setting [1], -0.42; under setting [2], -1.74; under setting [3], 0.6; (compound: thalidomide) 0.131.

Turning to FSCDVCGAAFTQKGNLLRHIKL [46F_47S_49D_50V_52G_53A_54A_55F_67L_, Q9UKT9], the “log2 fold change of degron read counts” value is 1.56 under setting [1], 1.45 under setting [2], 1.14 under setting [3] and -0.292 (compound: thalidomide).

As for LICEICGFTCTQKGNLLRHIKL [46L_47I_49E_50I_52G_53F_54T_55C_67L_, Q9UKT9], the “log2 fold change of degron read counts” value runs as follows: under setting [1], 0.795; under setting [2], 2.24; under setting [3], 2.34; (compound: thalidomide) 3.13.

As for FWCEICGADFTQKGNLLRHIKL [46F_47W_49E_50I_52G_53A_54D_55F_67L_, Q9UKT9], the “log2 fold change of degron read counts” value is 0.346 under setting [1], 0.98 under setting [2], -0.492 under setting [3] and -1.5 (compound: thalidomide).

On to FWCEICGAPFTQKGNLLRHIKL [46F_47W_49E_50I_52G_53A_54P_55F_67L_, Q9UKT9], for which the “log2 fold change of degron read counts” value turned out to be 3.82 under setting [1], 3.42 under setting [2], 2.64 under setting [3] and 1.23 (compound: thalidomide).

For FQCEICGRPFTQKGNLLRHIKL [46F_47Q_49E_50I_52G_53R_54P_55F_67L_, Q9UKT9], the “log2 fold change of degron read counts” value is -0.793 under setting [1], -0.383 under setting [2], -1.07 under setting [3] and 1.31 (compound: thalidomide).

As for FQCEICGAPFTQKGNLLRHIKL [46F_47Q_49E_50I_52G_53A_54P_55F_67L_, Q9UKT9], the “log2 fold change of degron read counts” value worked out at 3.69 under setting [1], 3.61 under setting [2], 2.03 under setting [3] and 3.72 (compound: thalidomide).

As to FGCEICGAPFTQKGNLLRHIKL [46F_47G_49E_50I_52G_53A_54P_55F_67L_, Q9UKT9], the “log2 fold change of degron read counts” value is 1.88 under setting [1], 0.802 under setting [2], -0.557 under setting [3] and -0.51 (compound: thalidomide).

In the case of FICEICGAPFTQKGNLLRHIKL [46F_47I_49E_50I_52G_53A_54P_55F_67L_, Q9UKT9], the “log2 fold change of degron read counts” value under setting [1] was 2.83, the “log2 fold change of degron read counts” value under setting [2] stood at 3.53, the “log2 fold change of degron read counts” value under setting [3] stood at 2.76 and the “log2 fold change of degron read counts” value (compound: thalidomide) was 3.43.

As to FNCEICGADFTQKGNLLRHIKL [46F_47N_49E_50I_52G_53A_54D_55F_67L_, Q9UKT9], the “log2 fold change of degron read counts” value was -1.15 under setting [1], -2.31 under setting [2], -1.14 under setting [3] and -1.4 (compound: thalidomide).

FNCEQCGAPFTQKGNLLRHIKL [46F_47N_49E_50Q_52G_53A_54P_55F_67L_, Q9UKT9]: the “log2 fold change of degron read counts” value is, setting by setting: under setting [1], -1.19; under setting [2], -2; under setting [3], -2.69; (compound: thalidomide) -2.17.

Consider FICEICGADFTQKGNLLRHIKL [46F_47I_49E_50I_52G_53A_54D_55F_67L_, Q9UKT9], for which the “log2 fold change of degron read counts” value by setting is: under setting [1], -2.33; under setting [2], -0.887; under setting [3], -0.381; (compound: thalidomide) 0.298.

On to FQCEICGADFTQKGNLLRHIKL [46F_47Q_49E_50I_52G_53A_54D_55F_67L_, Q9UKT9], for which the “log2 fold change of degron read counts” value by setting is: under setting [1], -0.47; under setting [2], 0.00637; under setting [3], 1.29; (compound: thalidomide) 3.

With FWCEICGRPFTQKGNLLRHIKL [46F_47W_49E_50I_52G_53R_54P_55F_67L_, Q9UKT9], the “log2 fold change of degron read counts” value by setting is: under setting [1], 1.92; under setting [2], 0.403; under setting [3], 0.52; (compound: thalidomide) -0.912.

For FNCEICGAPFTQKGNLLRHIKL [46F_47N_49E_50I_52G_53A_54P_55F_67L_, Q9UKT9], the “log2 fold change of degron read counts” value is, setting by setting: under setting [1], 3.39; under setting [2], 2.54; under setting [3], 0.567; (compound: thalidomide) 1.58.

Take LYCNQCGFFCTQKGNLLRHIKL [46L_47Y_49N_50Q_52G_53F_54F_55C_67L_, Q9UKT9]: the “log2 fold change of degron read counts” value is, setting by setting: under setting [1], -0.205; under setting [2], -0.821; under setting [3], -0.706; (compound: thalidomide) -0.795.

For the sequence FFCDICGAGFTQKGNLLRHIKL [46F_47F_49D_50I_52G_53A_54G_55F_67L_, Q9UKT9], the “log2 fold change of degron read counts” value is 2.9 under setting [1], 1.78 under setting [2], 0.35 under setting [3] and -0.766 (compound: thalidomide).

With FQCNQCGHIFTQKGNLLRHIKL [46F_47Q_49N_50Q_52G_53H_54I_55F_67L_, Q9UKT9], the “log2 fold change of degron read counts” value is, setting by setting: under setting [1], -2.78; under setting [2], -2.92; under setting [3], -2.91; (compound: thalidomide) -2.7.
